Compounds with a hit are over-represented: about 18% of the library has one in this group of screens.
IL-1B inflam inh: qHTS for Inhibitors of Inflammasome Signaling: IL-1-beta AlphaLISA Primary Screen; AID 743279, 2014; activity change, % at 57.5 µM; 360,000 tested, 4.7% active; THP-1 LPS/ATP IL-1B secretion, AlphaLISA, 16 h; hits give low values; in the data active = activity change below about -50%; inconclusive = mostly about -30% to -49%; also: % is scaled to controls: 0 for no effect and ±100 for the full control effect
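Secreted IL-1B measured by AlphaLISA bead assay after 16 h compound exposure of THP-1 cells; compounds (final up to 57.5 uM) added 1 h before LPS (250 ng/mL) and ATP (1.25 mM) stimulation; lower signal means less secretion.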
HepG2 tox: qHTS for Inhibitors of TGF-b: Cytotox Counterscreen. 410,000 tested, 0.76% active. Potency, µM (titrated, usually from 46.1 µM), without a hit: at the top dose activity change, negative = cytotoxicity, actives largely listed as cytotoxic. HepG2 CAGA-GFP viability, ATP luminescence, 18 h. AID 588856, 2011; also: potency is read from the fitted curve at half-maximal effect
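CellTiter-Glo luminescence gave cytotoxicity after 18 hours at 37 degrees C. The cells were HepG2 CAGA-GFP in 1% FBS DMEM, stimulated with 500 pg/mL TGF-beta after compound addition. %Activity was normalised to no-cell wells (complete cell-killing) and DMSO (no toxicity), and curves were fitted and classified.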
TDP1 cell CPT: qHTS for Inhibitors of human tyrosyl-DNA phosphodiesterase 1 (TDP1): qHTS in cells in presence of CPT | chicken DT40 Tdp1-/-;hTDP1 cells + 20 nM CPT, ATP luminescence, 48 h | Potency, µM (top dose mostly 46.2 µM), without a hit: at the highest dose activity change, negative = growth inhibition, hits mostly inhibitors | 420,000 tested, 12% active | AID 686979, 2013; also: potency is read from the fitted curve at half-maximal effect; % is scaled to controls: 0 for no effect and ±100 for the full control effect; nearly all actives have a fitted effect of over 55% in size
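Chicken DT40 Tdp1-/- cells stably complemented with human TDP1 were seeded at 400 cells/well in medium containing 20 nM camptothecin, exposed to pin-transferred compounds, and grown at 37 °C for at least 48 hr. Viability was read as ATP luminescence.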
TDP1 inh: qHTS Assay for Inhibitors of Tyrosyl-DNA Phosphodiesterase (TDP1) | AID 485290, 2010 | Tyrosyl-DNA phosphodiesterase 1 (Homo sapiens), Q9NUW8 | recombinant TDP1, AlphaScreen DNA substrate cleavage | Potency, µM (top dose mostly 130 µM), inactives show at the highest dose activity change, negative = inhibition, usual class: inhibitors | 350,000 tested, 0.28% active; also: potency is read from the fitted curve at half-maximal effect; % is scaled to controls: 0 for no effect and ±100 for the full control effect; nearly all actives have a fitted effect of over 40% in size
Target sequence (Q9NUW8 whole entry, looked up): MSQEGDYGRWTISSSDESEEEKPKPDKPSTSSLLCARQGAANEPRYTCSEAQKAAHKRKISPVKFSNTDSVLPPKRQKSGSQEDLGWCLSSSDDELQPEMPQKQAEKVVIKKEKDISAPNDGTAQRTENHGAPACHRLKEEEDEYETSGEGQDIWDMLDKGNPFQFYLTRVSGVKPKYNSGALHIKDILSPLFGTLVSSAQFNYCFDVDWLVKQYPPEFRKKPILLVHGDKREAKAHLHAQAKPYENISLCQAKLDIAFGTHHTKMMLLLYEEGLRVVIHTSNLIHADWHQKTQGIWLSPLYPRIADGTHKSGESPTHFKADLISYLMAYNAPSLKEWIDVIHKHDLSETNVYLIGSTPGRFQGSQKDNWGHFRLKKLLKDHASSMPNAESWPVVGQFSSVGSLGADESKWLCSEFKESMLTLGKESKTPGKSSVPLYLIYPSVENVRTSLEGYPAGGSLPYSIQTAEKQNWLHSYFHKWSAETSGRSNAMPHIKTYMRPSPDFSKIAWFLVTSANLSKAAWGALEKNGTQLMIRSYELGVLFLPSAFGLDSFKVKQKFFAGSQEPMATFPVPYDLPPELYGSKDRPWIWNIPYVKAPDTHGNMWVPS
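Compounds were preincubated with Tdp1 (1 nM final) for 15 min at room temperature before substrate (15 nM final) started a 5 min reaction; beads (10 ug/ml final) were then added for 10 min before AlphaScreen detection.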
DT40 TDP1 no CPT: qHTS for Inhibitors of human tyrosyl-DNA phosphodiesterase 1 (TDP1): qHTS in cells in absence of CPT. DT40 Tdp1-/- hTDP1 cells, no CPT, ATP luminescence, 48 h. Potency, µM (doses to about 46.2 µM), for the others: top-dose activity change, negative = growth inhibition, hits mostly inhibitors. 420,000 tested, 15% active; also: potency is read from the fitted curve at half-maximal effect; % is scaled to controls: 0 for no effect and ±100 for the full control effect; nearly all actives have a fitted effect of over 55% in size
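Camptothecin absent (DMSO only). Human TDP1-complemented DT40 knockout cells, 400 cells/well, 37 °C for minimum 48 hr; ATP measured via CellTiter-Glo, 30 min dark incubation, luminescence.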
TGFb SMAD3 inh: qHTS for Inhibitors of TGF-b; HepG2 CAGA-GFP TGF-b/SMAD3 reporter, GFP fluorescence, 18 h; TGF-beta stimulated, 500 pg/mL final; Potency, µM (top dose mostly 46.1 µM), without a hit: at the highest dose activity, negative = inhibition, usual class: inhibitors; 410,000 tested, 1.2% active; also: potency is read from the fitted curve at half-maximal effect; % is scaled to controls: 0 for no effect and ±100 for the full control effect; nearly all actives have a fitted effect of over 65% in size
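HEPG2 CAGA-GFP cells (1000/well, DMEM with 1% FBS) were pre-incubated 2 h at 37 degrees C, given compound by pin tool, then stimulated with TGF-beta at 500 pg/mL final for 18 h before per-cell GFP fluorescence imaging.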
Starred values were filed as active, the others as inactive; [ ] = dose if it differs, or a comment. Unless noted, calls follow the shape of the dose curve; as a rule, active = well fitted curve in the direction sought with a large enough effect; inconclusive = small, poorly fitted or top-dose-only effect, or another doubt; inactive = no such curve, though single readings can be large; an effect the other way counts as inactive or inconclusive.

`Cc1ccc(N(CC(=O)Nc2ccc(OC(F)(F)F)cc2)S(=O)(=O)c2c(C)noc2C)cc1` gave HepG2 tox -32%, TDP1 cell CPT 21µM*, TDP1 inh 0%, DT40 TDP1 no CPT 18µM* and TGFb SMAD3 inh 3%.
`COc1cccc(CNc2ncnc3sc(C(=O)N4CCOCC4)c(C)c23)c1OC` gave TDP1 cell CPT -4%[9.04 µM] and DT40 TDP1 no CPT 1%.
Screening Cc1ccccc1OCC(O)Cn1c2ccccc2c2ccccc21 (stereo not drawn) returned IL-1B inflam inh -85*, HepG2 tox -105%, TDP1 cell CPT inconclusive, TDP1 inh 0%, DT40 TDP1 no CPT inconclusive and TGFb SMAD3 inh inconclusive.
COc1ccc(/C=N/NC(=O)c2cc(-c3ccc(C)cc3C)nc3ccccc23)cc1COC(C)=O was read as IL-1B inflam inh 0, HepG2 tox 10%, TDP1 cell CPT inconclusive, TDP1 inh 4%, DT40 TDP1 no CPT 1.5µM* and TGFb SMAD3 inh -3%.
CCOC(=O)c1c(NC(=O)COc2ccccc2F)sc2c1CC(C)(C)NC2(C)C was read as IL-1B inflam inh -26, HepG2 tox -6%, TDP1 cell CPT 9.2µM*, DT40 TDP1 no CPT 13µM* and TGFb SMAD3 inh -9%.
`CCCCn1c(CN(C)Cc2ccccc2)nc2c1c(=O)n(C)c(=O)n2C` gave IL-1B inflam inh -13, HepG2 tox -20%, TDP1 cell CPT 6.5µM*, TDP1 inh -3%, DT40 TDP1 no CPT 4.1µM* and TGFb SMAD3 inh inconclusive.
Screening Cc1cc(C)c2nc(N(Cc3cccnc3)C(=O)CCOc3ccccc3)sc2c1 returned HepG2 tox -5%, TDP1 cell CPT -18%, TDP1 inh 0%, DT40 TDP1 no CPT inconclusive and TGFb SMAD3 inh -21%.
`Cc1ccc(C(=O)Nc2cc(-c3ccn[nH]3)c(C)n(N)c2=O)cc1` gave IL-1B inflam inh 9, HepG2 tox 0%, TDP1 cell CPT 14%, TDP1 inh 6%, DT40 TDP1 no CPT -22% and TGFb SMAD3 inh 10%.
O=C(CN1CCN(S(=O)(=O)c2ccc(Cl)cc2)CC1)Nc1ccc2c(c1)OCCO2 was read as IL-1B inflam inh -5, HepG2 tox -25%, TDP1 cell CPT inconclusive, TDP1 inh 4%, DT40 TDP1 no CPT 15µM* and TGFb SMAD3 inh -1%.
`COc1ccc(/C=C2\Sc3ccc(C(=O)N4CCN(Cc5ccccc5)CC4)cc3N(C)C2=O)cc1OC` gave IL-1B inflam inh 0, HepG2 tox -32%, TDP1 cell CPT 5.2µM*, TDP1 inh 7%, DT40 TDP1 no CPT 3.3µM* and TGFb SMAD3 inh inconclusive.
Screening CCOc1cc(N2CCOCC2)c(OCC)cc1NC(=O)CSc1ncccc1C(=O)O returned IL-1B inflam inh 19, HepG2 tox -3%, TDP1 cell CPT inconclusive, TDP1 inh 2%, DT40 TDP1 no CPT 6.5µM* and TGFb SMAD3 inh 3%.
For COc1ccc(-n2c(=O)cnc3cnc(N4CCN(C)CC4)nc32)cc1 the results were TDP1 cell CPT 3% and DT40 TDP1 no CPT 2%.
For CCOc1cc(CNc2ccc(OC)cc2)cc(Br)c1OCC(=O)NC(C)(C)C the results were IL-1B inflam inh inconclusive, HepG2 tox -15%, TDP1 cell CPT inconclusive, TDP1 inh 8%, DT40 TDP1 no CPT inconclusive and TGFb SMAD3 inh inconclusive.
Screening CCN(CC)c1ccc(/C=N/NC(=S)NCc2ccccc2)cc1 returned IL-1B inflam inh 30, HepG2 tox -19%, TDP1 cell CPT inconclusive, TDP1 inh 9%, DT40 TDP1 no CPT 16µM* and TGFb SMAD3 inh -3%.
`COc1cc(NC(=O)CSc2nnc3c4ccccc4n(C)c3n2)cc(OC)c1OC` gave TDP1 cell CPT 8% and DT40 TDP1 no CPT inconclusive.
COc1cc2c(cc1OC)C(c1ccc(-c3ccc(Cl)cc3Cl)o1)=NCC2 was read as IL-1B inflam inh inconclusive, HepG2 tox -65%, TDP1 cell CPT 1.2µM*, TDP1 inh 5%, DT40 TDP1 no CPT 0.92µM* and TGFb SMAD3 inh 14µM*.
For COc1ccc(CN(C)C(=O)C(Cc2ccccc2)NC(=O)c2ccccc2)cc1F (stereo not drawn) the results were IL-1B inflam inh -12, HepG2 tox -7%, TDP1 cell CPT 16µM*, TDP1 inh 13%, DT40 TDP1 no CPT 13µM* and TGFb SMAD3 inh inconclusive.
Screening COc1ccc(-c2noc(-c3ccc(NCc4ccccc4OC)c([N+](=O)[O-])c3)n2)cc1 returned HepG2 tox 3%, TDP1 cell CPT -18%, TDP1 inh 6%, DT40 TDP1 no CPT inconclusive and TGFb SMAD3 inh 87%.
CC1Oc2ccccc2C=C1/C=N/Nc1ccc(C(=O)O)cc1 (stereo not drawn) was read as IL-1B inflam inh inconclusive, HepG2 tox -3%, TDP1 cell CPT inconclusive, TDP1 inh 6%, DT40 TDP1 no CPT inconclusive and TGFb SMAD3 inh -1%.
`CC(=O)N1c2ccccc2N=C(c2ccc(C(F)(F)F)cc2)C1C(=O)NC(C)C` (stereo not drawn) gave IL-1B inflam inh 42, TDP1 cell CPT 21µM* and DT40 TDP1 no CPT 23µM*.
O=C(CNC(=O)c1ccccc1)OCc1cc(=O)n2nc(C3CC3)sc2n1 was read as HepG2 tox -9%, TDP1 cell CPT 7%, TDP1 inh 8%, DT40 TDP1 no CPT -2% and TGFb SMAD3 inh -28%.
For O=C(COc1ccccc1)N(Cc1ccccc1)c1nc(-c2ccccc2)cs1 the results were IL-1B inflam inh -4, HepG2 tox 6%, TDP1 cell CPT -27%, TDP1 inh 6%, DT40 TDP1 no CPT inconclusive and TGFb SMAD3 inh -1%.
O=C(CN1CCN(c2ccccc2Cl)CC1)NC1CCCc2ccccc21 (stereo not drawn) was read as IL-1B inflam inh -59*, HepG2 tox 6%, TDP1 cell CPT inconclusive, TDP1 inh 1%, DT40 TDP1 no CPT inconclusive and TGFb SMAD3 inh inconclusive.
For CN(C)S(=O)(=O)c1cccc(NC(=S)Nc2ccc(Cl)cc2Cl)c1 the results were IL-1B inflam inh -5, HepG2 tox 0%, TDP1 cell CPT inconclusive, TDP1 inh -1%, DT40 TDP1 no CPT 16µM* and TGFb SMAD3 inh inconclusive.

Assay outcomes deposited in PubChem by National Center for Advancing Translational Sciences (NCATS).
